Data taken from PubChem BioAssay (NCI).
This is part of a sample that, as a whole, favours compounds with a hit. Of some 79,000 tested, about 15% had one in any assay. Active and inactive are the calls of the source. Rule as the data show it: active = growth inhibition above about 70%; inactive = the rest.

Key:
[1] = NCI Yeast Anticancer Drug Screen. Data for the rad50 strain (AID 155);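 also: 0% = growth of vehicle-only cultures of the same strain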; conditions: S. cerevisiae rad50 strain growth inhibition, stronger effect = higher value
Summary of the method: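 Readout: growth inhibition relative to vehicle-treated cultures. Compound exposure was carried out in a genetically defined yeast strain deficient in DNA damage repair.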

[2] = NCI Yeast Anticancer Drug Screen. Data for the mec2-1 strain (AID 157); conditions: S. cerevisiae mec2-1 strain, stronger effect = higher value
Summary of the method: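 Readout is yeast growth inhibition, normalised to vehicle-treated controls, in the mec2-1 strain exposed to compound.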

[3] = NCI Yeast Anticancer Drug Screen. Data for the sgs1 mgt1 strain (AID 161);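 also: 0% = growth of cultures given vehicle only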; conditions: S. cerevisiae sgs1 mgt1 strain, stronger effect = higher value
Summary of the method: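 Compounds are added to genetically altered yeast, and growth is compared with cultures given vehicle alone to give percent inhibition.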

[4] = NCI Yeast Anticancer Drug Screen. Data for the cln2 rad14 strain (AID 165);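 also: 0% = growth equal to vehicle treated cultures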; conditions: S. cerevisiae cln2 rad14 strain, stronger effect = higher value
Summary of the method: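 Relative to vehicle controls, growth inhibition of compound-treated cln2 rad14 yeast was recorded.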

[5] = NCI Yeast Anticancer Drug Screen. Data for the bub3 strain (AID 167); conditions: S. cerevisiae bub3 mutant strain, stronger effect = higher value
Summary of the method: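 Readout: yeast growth inhibition, expressed relative to vehicle-only wells. The test organism is a mutant strain from a panel with lesions in DNA repair or checkpoint genes.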

[6] = NCI Yeast Anticancer Drug Screen. Data for the mlh1 rad18 strain (AID 175); conditions: S. cerevisiae mlh1 rad18 strain growth inhibition, stronger effect = higher value
Summary of the method: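 Test agents were incubated with a yeast strain of defined genotype (DNA damage repair defect). Inhibition of growth was derived by comparison with vehicle-exposed cultures.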

[7] = at 5.0 µM (retest, dose inferred, filed as 0.5)
[8] = at 50.0 µM (retest, dose inferred, filed as 5.0)

Measured: growth inhibition

CCCC(=O)C1=C(O)C(Cc2c(O)c(C)c(O)c(C(=O)CCC)c2O)=C(O)C(C)(C)C1=O
active: [1]; at 50.0 µM 98.2% | [2]; at 50.0 µM 92.9% | [3]; at 50.0 µM 98.5% | [4]; [8] 83% | [4]; at 50.0 µM 99.1% | [5]; [8] 92% | [5]; at 50.0 µM 98.3% | [6]; at 50.0 µM 99%
inactive: [1]; [7] -1% | [1]; [8] 52% | [2]; [7] 4% | [2]; [8] 34% | [3]; [7] 6% | [3]; [8] 56% | [4]; [7] -4% | [5]; [7] -1% | [6]; [7] 7% | [6]; [8] 66%

Cc1ccc([N+](=O)[O-])c2c(NCCCN(C)C)c3ccccc3nc12
inactive: [5]; [7] 35%
active: [1]; [7] 79% | [1]; [8] 98% | [1]; at 50.0 µM 97% | [2]; [7] 97% | [2]; [8] 99% | [2]; at 50.0 µM 95.8% | [3]; [7] 93% | [3]; [8] 98% | [3]; at 50.0 µM 97.2% | [4]; [7] 95% | [4]; [8] 99% | [4]; at 50.0 µM 77.3% | [5]; [8] 97% | [5]; at 50.0 µM 87.8% | [6]; [7] 92% | [6]; [8] 99% | [6]; at 50.0 µM 97%

C1CCC(C2=NC3CCCCC3SC2)CC1 (configuration not stated)
inactive: [1]; [7] 5% | [2]; [7] -16% | [3]; [7] 5% | [4]; [7] 10% | [5]; [7] 6% | [6]; [7] -20%
active: [1]; [8] 98% | [1]; at 50.0 µM 92.2% | [2]; [8] 99% | [2]; at 50.0 µM 93.5% | [3]; [8] 86% | [3]; at 50.0 µM 93.9% | [4]; [8] 96% | [4]; at 50.0 µM 90.1% | [5]; [8] 98% | [5]; at 50.0 µM 92.1% | [6]; [8] 98% | [6]; at 50.0 µM 91.2%

C=C(c1ccccc1)[P+](c1ccccc1)(c1ccccc1)c1ccccc1
active: [1]; [7] 97% | [1]; [8] 99% | [1]; at 50.0 µM 99.2% | [2]; [7] 99% | [2]; [8] 100% | [2]; at 50.0 µM 99.6% | [3]; [7] 99% | [3]; [8] 99% | [3]; at 50.0 µM 99.5% | [4]; [7] 97% | [4]; [8] 99% | [4]; at 50.0 µM 99% | [5]; [7] 92% | [5]; [8] 99% | [5]; at 50.0 µM 99% | [6]; [7] 98% | [6]; [8] 99% | [6]; at 50.0 µM 99.5%

Cc1ccc(S(=O)(=O)Nc2ccccc2SSc2ccccc2NS(=O)(=O)c2ccc(C)cc2)cc1
active: [2]; [8] 81% | [3]; [8] 76% | [4]; [8] 82% | [5]; [8] 74% | [6]; [8] 77%
inactive: [1]; [7] 46% | [1]; [8] 69% | [1]; at 50.0 µM 57.5% | [2]; [7] 38% | [2]; at 50.0 µM 63.8% | [3]; [7] 59% | [3]; at 50.0 µM 60.6% | [4]; [7] 44% | [4]; at 50.0 µM 68.9% | [5]; [7] 53% | [5]; at 50.0 µM 60.4% | [6]; [7] 63% | [6]; at 50.0 µM 60.5%

O=C(Nc1ccc(-c2cn3ccccc3n2)cc1)c1cc(Br)ccc1O
inactive: [1]; [7] 4% | [1]; [8] 15% | [1]; at 50.0 µM -21.6% | [2]; [7] 5% | [2]; [8] 7% | [2]; at 50.0 µM -28.6% | [3]; [7] 12% | [3]; [8] 9% | [3]; at 50.0 µM -13.8% | [4]; [7] 33% | [4]; [8] -9% | [4]; at 50.0 µM 39.9% | [5]; [7] 5% | [5]; [8] 6% | [5]; at 50.0 µM -24.4% | [6]; [7] 5% | [6]; [8] 13% | [6]; at 50.0 µM -29.8%

OCC1CC[N-]CC1.OCC1CC[N-]CC1.[Cl][Pt+2]([Cl])([Cl])[Cl]
inactive: [1]; [7] 24% | [2]; [7] 5% | [3]; [7] 33% | [4]; [7] 15% | [5]; [7] 6% | [6]; [7] 40%
active: [1]; [8] 99% | [1]; at 50.0 µM 98.4% | [2]; [8] 97% | [2]; at 50.0 µM 92.6% | [3]; [8] 98% | [3]; at 50.0 µM 96.8% | [4]; [8] 98% | [4]; at 50.0 µM 92.3% | [5]; [8] 99% | [5]; at 50.0 µM 96.2% | [6]; [8] 98% | [6]; at 50.0 µM 82.5%

C1=NN(c2ccccc2)C2c3ccccc3CCCC12 (configuration not stated)
active: [1]; [8] 98% | [1]; at 50.0 µM 99.2% | [2]; [8] 99% | [2]; at 50.0 µM 98.7% | [3]; [8] 99% | [3]; at 50.0 µM 99% | [4]; [8] 98% | [4]; at 50.0 µM 98.8% | [5]; [8] 99% | [5]; at 50.0 µM 99.1% | [6]; [8] 99% | [6]; at 50.0 µM 98.7%
inactive: [1]; [7] 8% | [2]; [7] 18% | [3]; [7] 8% | [4]; [7] -4% | [5]; [7] 5% | [6]; [7] -2%

CC(c1ccccc1)n1c2ccccc2c2c(N)ncnc21 (configuration not stated)
inactive: [1]; [7] 6% | [2]; [7] -11% | [3]; [7] 23% | [4]; [7] -4% | [5]; [7] 13% | [6]; [7] 32%
active: [1]; [8] 100% | [1]; at 50.0 µM 78.4% | [2]; [8] 100% | [2]; at 50.0 µM 86.8% | [3]; [8] 100% | [3]; at 50.0 µM 89.5% | [4]; [8] 100% | [4]; at 50.0 µM 90.8% | [5]; [8] 100% | [5]; at 50.0 µM 90.3% | [6]; [8] 99% | [6]; at 50.0 µM 91.9%
